{
  "source": "PubChem BioAssay (NCATS)",
  "note": "Several values for one entry are separate records, joined by “and”; a condition that tells them apart may be missing. Identical values can stand only once. Records with an inconclusive call do not appear. Entries that show only a call come without a potency. Some structures have more than one record in an assay (separate samples or runs), and their calls can disagree. Activity calls are given as the source filed them. The call rests on the fitted dose curve; in most records, active means well fitted inhibition curve with a large enough effect; inconclusive means small, poorly fitted or top-dose-only effect; inactive means flat fitted curve, though single readings scatter. Potency means the concentration at half of the fitted maximal effect.",
  "data": [
    {"tested_on": "MCC-26", "experiment": "qHTS assay to identify novel small-molecules to repurpose for Merkel cell carcinoma treatment (AID 1296009); further: nearly all actives have a fitted effect of over 60% in size", "details": "MCC and control cell lines, CellTiter-Glo viability, 72 h; series mostly up to 46 µM; activity change, negative = cytotoxicity: at the top concentration", "source_text": "MCC is a rare and aggressive neuroendocrine skin cancer with limited treatment options. Approximately 80% of MCCs have the Merkel cell polyomavirus (MCPyV) DNA integrated into the host genome (virus-positive: VP-MCC) and viral oncogenes drive oncogenesis. The remaining MCCs are virus-negative (VN-MCC) and are caused by UV mutagenesis. To identify novel treatments for VP-MCC and/or VN-MCC we screened three VP-MCC cell lines (WAGA, MKL-1, MKL-2), three VN-MCC cell lines (MCC-13, MCC-26, UISO), and four immortalized, non-transformed control cell lines (HaCaT, HEK293T, CRL7250, NIH-3T3) against ~2,400 compounds in the NCGC Pharmaceutical Collection (NPC) and ~1,900 compounds in the Mechanism Interrogation PlatE (MiPE). Using cell viability as a readout (CellTiter-Glo assay) we found both overlapping and distinct drugs that can be repurposed for the treatment of VP-MCC and VN-MCC.\nA high-throughput screen was conducted in 1536-well white flat bottom plates (Corning) on a Kalypsys robotic system. Cell lines WAGA, MKL-1, MKL-2, MCC-13, MCC-26, UISO, HaCaT, HEK293T, CRL7250, and NIH-3T3 were screened against 2 small molecule annotated drug libraries NPC and MIPE in dose response (8 and 11 pt. respectively) measuring cell viability after 72 hours of incubation. […] A 1,536 pintool (Kalypsys) was used to transfer 23 nL of compound in DMSO to the 1,536-well assay plates. After 72 hr incubation at 37 degree celsius, 2.5 uL of CellTiter-Glo (Promega) was dispensed into each well using a BiorapTR. Plates were incubated at room temperature for 10 min, transferred to a ViewLux (PerkinElmer) and the luminescence was recorded using an exposure time of 2 seconds. Relative luminescence units (RLUs) were normalized to in-plate controls (no cells as a positive (cytotoxicity) control, DMSO as negative control) and the normalized data was processed using NCATS in-house software.", "values": [
      {"smiles": "CN(C)c1nc(N(C)C)nc(N(C)C)n1", "Potency": "inactive"},
      {"smiles": "COc1ccccc1N1CCN(CC(O)COc2cccc3ccccc23)CC1", "note": "(stereo not given)", "Potency": "inactive"},
      {"smiles": "CN1CCC(=C2c3ccccc3C=Cc3ccccc32)CC1", "Potency": "inactive"},
      {"smiles": "Cc1cnc(C(=O)NCCc2ccc(S(=O)(=O)NC(=O)NC3CCCCC3)cc2)cn1", "Potency": "inactive"},
      {"smiles": "Clc1ccc(C(c2ccccc2Cl)C(Cl)Cl)cc1", "note": "(stereo not given)", "Potency": "inactive"},
      {"smiles": "NC(=O)OCC(COC(N)=O)c1ccccc1", "Potency": "inactive"},
      {"smiles": "COc1ccc2c(c1)c(CC(=O)O)c(C)n2C(=O)c1ccc(Cl)cc1", "Potency": "inactive"},
      {"smiles": "CCOC(=O)Nc1ccc(NCc2ccc(F)cc2)nc1N", "Potency": "inactive"},
      {"smiles": "CN(C)C(=O)C(CCN1CCC(O)(c2ccc(Cl)cc2)CC1)(c1ccccc1)c1ccccc1", "activity change, negative = cytotoxicity": "-13.7% (inactive)"},
      {"smiles": "Cc1cc(C(C)(C)C)c(O)c(C)c1CC1=NCCN1", "Potency": "inactive"},
      {"smiles": "NS(=O)(=O)c1cc2c(cc1Cl)NCNS2(=O)=O", "Potency": "inactive"},
      {"smiles": "Clc1ccccc1C(c1ccccc1)(c1ccccc1)n1ccnc1", "Potency": "inactive"},
      {"smiles": "CCc1cccc2c3c([nH]c12)C(CC)(CC(=O)O)OCC3", "note": "(stereo not given)", "Potency": "inactive"},
      {"smiles": "COc1cc2nc(N(C)CCCNC(=O)C3CCCO3)nc(N)c2cc1OC", "note": "(stereo not given)", "Potency": "inactive"},
      {"smiles": "Clc1ccc2c(c1)C(N1CCNCC1)=Nc1ccccc1O2", "Potency": "inactive"},
      {"smiles": "OCCN1CCN(CCCN2c3ccccc3Sc3ccc(C(F)(F)F)cc32)CC1", "activity change, negative = cytotoxicity": "-2.95% (inactive)"},
      {"smiles": "CCC1(C)CC(=O)NC1=O", "note": "(stereo not given)", "Potency": "inactive"},
      {"smiles": "OCCN(CCO)c1nc(N2CCCCC2)c2nc(N(CCO)CCO)nc(N3CCCCC3)c2n1", "Potency": "inactive"},
      {"smiles": "CN1CCN(CCCN2c3ccccc3Sc3ccc(Cl)cc32)CC1", "Potency": "inactive"},
      {"smiles": "CC(C)Cc1ccc(C(C)C(=O)O)cc1", "note": "(stereo not given)", "Potency": "inactive"},
      {"smiles": "CN(C)C(=N)N=C(N)N", "Potency": "inactive"},
      {"smiles": "CC1(C)O[C@H]2CC(=O)OC[C@]23[C@H]2CC[C@@]4(C)[C@H](c5ccoc5)OC(=O)[C@H]5O[C@]54[C@]2(C)C(=O)C[C@@H]13", "Potency": "inactive"},
      {"smiles": "Clc1ccc2nsnc2c1NC1=NCCN1", "Potency": "inactive"},
      {"smiles": "Nc1c2c(nc3ccccc13)CCCC2", "Potency": "inactive"},
      {"smiles": "COc1cc2nc(N3CCN(C(=O)C4COc5ccccc5O4)CC3)nc(N)c2cc1OC", "note": "(stereo not given)", "Potency": "inactive"},
      {"smiles": "CN1CCC(=C2c3ccccc3CC(=O)c3sccc32)CC1", "Potency": "inactive"},
      {"smiles": "CC12CC3CC(C)(C1)CC(N)(C3)C2", "Potency": "inactive"},
      {"smiles": "Fc1ccc([C@@H]2CCNC[C@H]2COc2ccc3c(c2)OCO3)cc1", "Potency": "inactive"},
      {"smiles": "O=C(Nc1ccc([N+](=O)[O-])cc1Cl)c1cc(Cl)ccc1O", "activity change, negative = cytotoxicity": "-19.3% [at 16.1 µM] (inactive)"},
      {"smiles": "O=c1c(-c2ccc(O)cc2)coc2cc(O)cc(O)c12", "Potency": "inactive"},
      {"smiles": "C[C@](N)(Cc1ccc(O)c(O)c1)C(=O)O", "Potency": "inactive"},
      {"smiles": "CC(C)NCC(O)COc1ccc(CCOCC2CC2)cc1", "note": "(stereo not given)", "Potency": "inactive"},
      {"smiles": "CCCCc1oc2ccccc2c1C(=O)c1cc(I)c(OCCN(CC)CC)c(I)c1", "Potency": "inactive"},
      {"smiles": "COc1ccc(CCN(C)CCCC(C#N)(c2ccc(OC)c(OC)c2)C(C)C)cc1OC", "note": "(stereo not given)", "Potency": "inactive"},
      {"smiles": "COc1cc2c(c(OC)c1OC)-c1ccc(OC)c(=O)cc1[C@@H](NC(C)=O)CC2", "Potency": "inactive"},
      {"smiles": "NC(=O)NO", "Potency": "inactive and 10.5 µM (active)"},
      {"smiles": "N[C@@H](Cc1c[nH]c2ccc(O)cc12)C(=O)O", "Potency": "inactive"},
      {"smiles": "O=c1c(O)c(-c2ccc(O)c(O)c2)oc2cc(O)cc(O)c12", "Potency": "inactive"},
      {"smiles": "CC(C)(Oc1ccc(C2CC2(Cl)Cl)cc1)C(=O)O", "note": "(stereo not given)", "Potency": "inactive"},
      {"smiles": "COc1nc(C)nc(Cl)c1NC1=NCCN1", "Potency": "inactive"}
    ]}
  ]
}
